Molecules are shown by their SMILES. This is part of a sample that, as a whole, favours compounds with a hit. Of some 83,000 tested, about 20% had one in any assay.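 The test compound was applied at a single concentration to cells in 96-well plates for 48 hours, and percent growth was recorded.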 Unmarked numbers belong to inactive results. Activity calls are given as the source filed them. The calls were made as follows: active = growth percent below 10; inactive = the rest.

The first assay has as its system U251 CNS. The assay is described as follows: NCI-60 one-dose screen, 48 h (100 = growth as untreated, 0 = no growth, -100 = all killed). The conditions noted are these: 10 µM unless noted.
In the case of `Cc1cc(C)c(C(=O)c2cccs2)c(C)c1`, the growth is 97.5%.
With `COC(=O)C1(NC(=O)CNC(=O)OCc2ccccc2)CCCC1`, the growth was 105%.
As for `Cc1cc(C)nc(NS(=O)(=O)c2ccc(Nc3nc4nc(SCc5ccccc5)nc(-c5ccc(O)cc5)c4c(=O)[nH]3)cc2)n1`, the growth is 94.6%.
Consider `Nc1ccc(N=Nc2ccccc2)cc1[N+](=O)[O-]`, for which the growth is 86.7%.
For `NS(=O)(=O)c1cc2c(cc1Cl)NC=NS2(=O)=O`, the growth was 99.7%.
Consider `CCOC(=O)C1=CCC(n2cc(C)c(=O)[nH]c2=O)O1` (centres undefined), for which the growth was 98.8%.
With `C[C@@H]1C[C@@H]([C@@H](CC2CC(=O)NC(=O)C2)OC(=O)CC(=O)c2ccccc2)C(=O)[C@@H](C)C1`, the growth is 14.7%.
For `OCc1n(Cc2ccc3ccccc3c2)cc[n+]1Cc1ccc2ccccc2c1`, the growth was 60%.
Still for that read-out and setting: the result for `COc1cnc2c(c1)C(=O)c1c-2n(CCCNC2=NCCS2)c(=O)c2cc(F)ccc12` reads 12.1%; that for `Cc1onc(-c2ccccc2Cl)c1C(=O)N[C@@H]1C(=O)N2[C@@H]1SC(C)(C)[C@@H]2C(=O)O`, 98.4%; that for `C[C@H]1O[C@@H](O[C@H]2[C@@H](O)C[C@H](O[C@H]3[C@@H](O)C[C@H](O[C@H]4CC[C@]5(C)C6C[C@@H](O)[C@]7(C)[C@@H](C8=CC(=O)OC8)CC[C@]7(O)C6CC[C@@H]5C4)O[C@@H]3C)O[C@@H]2C)C[C@H](O)[C@@H]1O` (some centres undefined), -100% (active).
Same read-out and setting: the result for `CC1CN(/N=C/c2ccc([N+](=O)[O-])o2)C(=N)O1` (centres undefined) reads 101%; that for `O=C1NCCc2c1noc2-c1ccccc1`, 98.5%; that for `CC(=O)c1ccccc1NC(=O)C(C)(c1ccccc1)c1ccccc1`, 91.6%.
The same measure, in the same setting: the result for `Cc1n(Cc2ccc3ccccc3c2)c2ccccc2[n+]1Cc1ccc2ccccc2c1` reads -87.6% (active).

The next assay concerns PC-3 prostate. The assay is described as above. The conditions noted are these: 10 µM unless noted.
For the molecule `COc1ccc2c(c1)C(=Nc1cc(OC)c(OC)c(OC)c1)C(=O)N2`, the growth was 77.5%.
Turning to `COc1cnc2c(c1)C(=O)c1c-2n(CCCn2ccnc2)c(=O)c2cc(F)ccc12`, the growth is -4.35% (active).
Regarding `C[C@]12CCC(=O)C=C1CCC1C2[C@@H](O)C[C@@]2(C)C1CC[C@]2(O)C(=O)COC(=O)CCC(=O)O` (some centres undefined), the growth was 93.2%.
Consider `C[C@@H]1[C@H]2[C@H](C=C3[C@@H]4CC[C@H]5Cc6nc7c(nc6C[C@]5(C)[C@H]4C[C@@H](O)[C@@]32C)C[C@@H]2CC[C@H]3C4=C[C@@H]5O[C@@]6(CC[C@](C)(CO)O6)[C@@H](C)[C@@]5(O)[C@@]4(C)[C@H](O)C[C@@H]3[C@@]2(C)C7)O[C@]12CCC(C)(C)O2`, for which the growth was -32% (active).
Regarding `CCOC(=O)/C=C1/SC(=Nc2ccc(C#N)cc2)N(Cc2ccco2)C1=O`, the growth is 20.2%.
Still for that read-out and setting: for `C[C@H](C(=O)N[C@@H](Cc1ccc(-c2ccccc2)cc1)C(=O)NC1CC(C)(C)NC(C)(C)C1)c1ccc(-c2ccccc2)c(F)c1` the value was -65.5% (active); for `Nc1ccccc1C#Cc1ccccc1C#Cc1ccc(OCCCCCCOc2ccc(C#Cc3ccccc3C#Cc3ccccc3N)cc2)cc1`, 97%; for `CCSc1nc(-c2ccco2)n2nc(-c3ccco3)cc2n1`, 95.7%.
For `CN(C)c1ccc(-c2nc3ncc(Br)cc3o2)cc1`, the growth was 83.3%.
Consider `CN1CCN(c2nc3scc(-c4ccccc4)c3c(=O)[nH]2)CC1`, for which the growth is 92.9%.
Regarding `CC(=O)OC1Oc2cc(C)c(C)cc2-c2oc(=O)c(-c3ccccc3)cc21` (centres undefined), the growth was -11.4% (active).
On the same count and under the same terms, for `N#CC(C#N)C(C#N)C#N` the value was 90.4%.
The same measure, in the same setting: for `CCOC(=O)c1sc(NC(=O)COc2cccc(/C=C3\CCc4cc(OC)ccc4C3=O)c2)nc1C` the value was 48.9%.
Still for that read-out and setting: the result for `COc1cnc2c(c1)C(=O)c1c-2n(CCCN2CCOCC2)c(=O)c2cc(F)ccc12` reads 12.1%; that for `CCN1CC2=C(Nc3nc(SC)[nH]c(=O)c3C2c2cc(OC)c(OC)c(OC)c2)/C(=C/c2cc(OC)c(OC)c(OC)c2)C1` (centres undefined), 92.2%; that for `CCOC(=O)CCC(=O)O[C@H]1[C@H](O[C@@H]2[C@@H](C)[C@H](O[C@H]3C[C@@](C)(OC)[C@@H](O)[C@H](C)O3)[C@@H](C)C(=O)O[C@H](CC)[C@@](C)(O)[C@H](O)[C@@H](C)C(=O)[C@H](C)C[C@@]2(C)O)O[C@H](C)C[C@@H]1N(C)C`, 92.6%.
Consider `CNCCCn1c2c(c3ccc(F)cc3c1=O)C(=O)c1cc(OC)cnc1-2`, for which the growth was 6.67% (active).
On to `NC(=NCCCCCCN=C(N)/N=C(\N)Nc1ccc(Cl)cc1)/N=C(\N)Nc1ccc(Cl)cc1`, for which the growth is 20.7%.
As to `O=C1CSC(c2ccccc2Cl)N1c1nnc(Cn2nnc3ccccc32)o1` (centres undefined), the growth is 68.9%.
Consider `O=C(O)CCC(=O)OC[C@@H](NC(=O)C(Cl)Cl)[C@H](O)c1ccc([N+](=O)[O-])cc1`, for which the growth was 87.5%.
Still for that read-out and setting: the result for `COc1ccc(-c2cc(-c3nnc(SCC(=O)Nc4ccc(C(C)=O)cc4)n3-c3ccccc3)c3ccccc3n2)cc1OC` reads 98.7%; that for `C[C@H](C(=O)N[C@@H](Cc1ccc(-c2ccccc2)cc1)C(=O)NC1CC(C)(C)N(C)C(C)(C)C1)c1ccc(-c2ccccc2)c(F)c1`, -70.5% (active).
With `O=C(O)C1C(c2ccccc2)c2ccccc2C(O)C1CO` (centres undefined), the growth is 91.5%.
On the same count and under the same terms, for `CSc1nc(Nc2ccc(S(=O)(=O)Nc3ccon3)cc2)c(C#N)c(-c2ccc(Cl)cc2)n1` the value was 109%; for `Cc1cc(C)c(C(=O)c2cccs2)c(C)c1`, 89.5%; for `COC(=O)C1(NC(=O)CNC(=O)OCc2ccccc2)CCCC1`, 103%.
As for `Cc1cc(C)nc(NS(=O)(=O)c2ccc(Nc3nc4nc(SCc5ccccc5)nc(-c5ccc(O)cc5)c4c(=O)[nH]3)cc2)n1`, the growth was 67.7%.
Consider `Nc1ccc(N=Nc2ccccc2)cc1[N+](=O)[O-]`, for which the growth was 83.9%.
`NS(=O)(=O)c1cc2c(cc1Cl)NC=NS2(=O)=O`: the growth is 100%.
`CCOC(=O)C1=CCC(n2cc(C)c(=O)[nH]c2=O)O1` (centres undefined): the growth was 84.7%.
As for `C[C@@H]1C[C@@H]([C@@H](CC2CC(=O)NC(=O)C2)OC(=O)CC(=O)c2ccccc2)C(=O)[C@@H](C)C1`, the growth was 12.3%.
On to `OCc1n(Cc2ccc3ccccc3c2)cc[n+]1Cc1ccc2ccccc2c1`, for which the growth is 37.8%.
Consider `COc1cnc2c(c1)C(=O)c1c-2n(CCCNC2=NCCS2)c(=O)c2cc(F)ccc12`, for which the growth is 36.9%.
The same measure, in the same setting: the result for `Cc1onc(-c2ccccc2Cl)c1C(=O)N[C@@H]1C(=O)N2[C@@H]1SC(C)(C)[C@@H]2C(=O)O` reads 98.3%.
On to `C[C@H]1O[C@@H](O[C@H]2[C@@H](O)C[C@H](O[C@H]3[C@@H](O)C[C@H](O[C@H]4CC[C@]5(C)C6C[C@@H](O)[C@]7(C)[C@@H](C8=CC(=O)OC8)CC[C@]7(O)C6CC[C@@H]5C4)O[C@@H]3C)O[C@@H]2C)C[C@H](O)[C@@H]1O` (some centres undefined), for which the growth was -21.3% (active).
As for `CC1CN(/N=C/c2ccc([N+](=O)[O-])o2)C(=N)O1` (centres undefined), the growth was 89.5%.
Take `O=C1NCCc2c1noc2-c1ccccc1`: the growth is 94.5%.
In the case of `CC(=O)c1ccccc1NC(=O)C(C)(c1ccccc1)c1ccccc1`, the growth is 66.8%.
As for `Cc1n(Cc2ccc3ccccc3c2)c2ccccc2[n+]1Cc1ccc2ccccc2c1`, the growth was -68.1% (active).

(Values after PubChem BioAssay (NCI).)
